RORg inh: qHTS for inhibitors of ROR gamma transcriptional activity; Nuclear receptor ROR-gamma (Mus musculus), P51450; AID 2551, 2010; Drosophila S2 Gal4-RORgamma UAS-luciferase reporter, 20 h; hit rate 5.4% among 310,000; Potency, µM (titrated, usually from 53.6 µM), for inactives: at the top dose activity change, negative = inhibition, hits mostly inhibitors; further: nearly all actives have a fitted effect of over 60% in size
Target sequence (P51450 whole entry, looked up, the tested form may be a part): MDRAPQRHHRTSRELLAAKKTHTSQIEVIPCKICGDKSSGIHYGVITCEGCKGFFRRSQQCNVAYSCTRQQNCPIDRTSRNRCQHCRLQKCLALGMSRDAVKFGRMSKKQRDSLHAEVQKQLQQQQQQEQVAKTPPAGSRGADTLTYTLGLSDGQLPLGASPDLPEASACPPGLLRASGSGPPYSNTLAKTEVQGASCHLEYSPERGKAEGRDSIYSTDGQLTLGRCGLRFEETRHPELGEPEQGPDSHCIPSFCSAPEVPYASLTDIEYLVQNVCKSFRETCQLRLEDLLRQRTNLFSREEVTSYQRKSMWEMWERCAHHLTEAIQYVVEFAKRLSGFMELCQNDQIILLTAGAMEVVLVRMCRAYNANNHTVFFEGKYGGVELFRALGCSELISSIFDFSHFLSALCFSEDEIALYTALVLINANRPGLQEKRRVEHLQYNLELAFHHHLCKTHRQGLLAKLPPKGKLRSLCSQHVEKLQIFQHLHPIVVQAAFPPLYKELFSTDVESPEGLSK
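Using a luciferase readout, inhibitors were identified by reduced reporter activity in Drosophila cells coexpressing a copper-inducible Gal4–ROR gamma fusion and UAS-driven Photinus luciferase, incubated 20 hr after 700 uM copper sulfate.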
DT40 TDP1 CPT: qHTS for Inhibitors of human tyrosyl-DNA phosphodiesterase 1 (TDP1): qHTS in cells in presence of CPT | AID 686979, 2013 | hit rate 12% among 420,000 | chicken DT40 Tdp1-/-;hTDP1 cells + 20 nM CPT, ATP luminescence, 48 h | Potency, µM (highest dose often 46.2 µM), for inactives: top-dose activity change, negative = growth inhibition, actives largely listed as inhibitors; further: nearly all actives have a fitted effect of over 55% in size
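Chicken DT40 Tdp1-/- cells stably complemented with human TDP1 were seeded at 400 cells/well in medium containing 20 nM camptothecin, exposed to pin-transferred compounds, and grown at 37 °C for at least 48 hr. Viability was read as ATP luminescence.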
TDP1 inh: qHTS Assay for Inhibitors of Tyrosyl-DNA Phosphodiesterase (TDP1); Potency, µM (titrated, usually from 130 µM), without a hit: top-dose activity change, negative = inhibition, actives largely listed as inhibitors; AID 485290, 2010; hit rate 0.28% among 350,000; recombinant TDP1, AlphaScreen DNA substrate cleavage; further: nearly all actives have a fitted effect of over 40% in size
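Compounds were preincubated with Tdp1 (1 nM final) for 15 min at room temperature before substrate (15 nM final) started a 5 min reaction; beads (10 ug/ml final) were then added for 10 min before AlphaScreen detection.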
DT40 TDP1 no CPT: qHTS for Inhibitors of human tyrosyl-DNA phosphodiesterase 1 (TDP1): qHTS in cells in absence of CPT; Potency, µM (highest dose often 46.2 µM), for inactives: top-dose activity change, negative = growth inhibition, usual class: inhibitors; hit rate 15% among 420,000; DT40 Tdp1-/- hTDP1 cells, no CPT, ATP luminescence, 48 h; AID 686978, 2013; further: nearly all actives have a fitted effect of over 55% in size
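A cellular qHTS used chicken DT40 cells lacking endogenous Tdp1 but carrying stably transfected human TDP1. Compounds were applied without camptothecin, and cell growth kinetics were judged by ATP-dependent luminescence after ≥48 hr.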
Gal4-VP16 FLuc: VP16 counterscreen qHTS for inhibitors of ROR gamma transcriptional activity. Drosophila S2 Gal4-VP16 UAS-luciferase, luminescence, 20 h. Potency, µM (top dose mostly 53.6 µM), inactives show top-dose activity, negative = inhibition, usual class: inhibitors. hit rate 3.5% among 310,000;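 further: Gal4-VP16 expression switched on by copper sulfate through the metallothionein promoter; nearly all actives have a fitted effect of over 50% in size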
* hit, by the source's call; ? = inconclusive; nt = no result shown; ! = a repeat was not active; [ ] = dose if it differs, or a comment. In the library only some 19% were active in any assay of this set; here they are far more common. The call rests on the fitted dose curve; in most records, active means well fitted curve in the direction sought with a large enough effect; inconclusive means small, poorly fitted or top-dose-only effect, or another doubt; inactive means no such curve, though single readings can be large; an effect the other way counts as inactive or inconclusive. On the % scale 0 is the no-effect control and ±100 the full control effect; potency means the concentration at half of the fitted maximal effect.

SMILES	RORg inh	DT40 TDP1 CPT	TDP1 inh	DT40 TDP1 no CPT	Gal4-VP16 FLuc
CCOC(=O)c1ccc(-n2c(CN3CCN(CCO)CC3)nc3ccc([N+](=O)[O-])cc3c2=O)cc1	?	-26%	3%	?	-8%
O=C(CSc1nc(-c2ccc(F)cc2)[nH]c1-c1ccc(F)cc1)Nc1ccc2c(c1)OCO2	nt	16µM*	0%	23µM*	nt
Cc1ccc(-c2nc3ccccc3c(C(=O)NCc3cccs3)c2C)cc1	15%	21µM*	-2%	?	-7%
CCOC(=O)c1ccc(NC(=O)CN2CCN(c3ccccc3)CC2)cc1	-44%[0.365 µM]	-21%	-3%	?	nt
Cc1ccc(S(=O)(=O)N/N=C\c2cccnc2)cc1	?	-21%	11%	-4%	-6%
COC(=O)c1ccc2c(c1)c(C#Cc1ccccc1)c(-c1ccccc1)n2C	-7%	21µM*	-8%[56.1 µM]	16µM*	3%
COc1ccccc1Cc1c(C(C)(C)C)nc2ccc(C)cn12	nt	0.65µM*	nt	9.2µM*	nt
CCc1ccc2c(c1)NC(c1cccs1)=NC(c1ccc(F)cc1)=N2	nt	23µM*	5%	23µM*	nt
COc1cc(-c2nc(-c3ccccc3)c(-c3cccs3)[nH]2)cc(OC)c1OC	-20%	16µM*	2%	23µM*	-2%
COc1cccc(OC)c1C(=O)Nc1ccc(C(=O)c2ccncc2)cc1	nt	13µM*	5%	?	nt
COc1cccc(/C(O)=C/c2nc3ccc(C(=O)NCCc4cccc(C)c4)cc3[nH]c2=O)c1	20%	-87%	0%	-88%	?
O=C(CSc1ccc(-c2ccccn2)nn1)c1ccc([N+](=O)[O-])cc1	4.5µM*	?	8%	?	?
O=C1C(Cc2ccccc2)Nc2ncnc(N3CCc4ccccc4C3)c2N1Cc1ccc(Br)cc1 (centres undefined)	nt	nt	8%	nt	nt
CC(C)(C)OC(=O)N1CCC(NC(=O)c2[nH]cnc2C(=O)Nc2ccc(Cl)cc2)CC1	nt	?	0%	?	nt
Cn1cnc(CCNC(=O)C[C@H]2CC[C@@H]3[C@H](COC[C@H](O)CN3C(=O)C3CCCC3)O2)c1	nt	9%	nt	17%	nt
CC(C)CC(NC(=O)CC12CC3CC(CC(C3)C1)C2)C(=O)NC1=NCCS1 (centres undefined)	?	?	0%	26µM*	-28%
CN(C(=O)CSc1nnc2ccccn12)c1c(N)n(Cc2ccccc2)c(=O)[nH]c1=O	-9%	-1%	-1%	0%	6%
COc1ccc(-n2c(SCC(=O)NCC3CCCO3)nc3ccccc3c2=O)cc1Cl (centres undefined)	nt	8.2µM*	nt	21µM*	nt
CCN(C(=O)Nc1cn(CC(C)C)c(=O)c2ccccc12)c1cc(C)ccc1C	nt	9.2µM*	3%	9.2µM*	nt
CCc1nc2c(OCc3ccc(C(F)(F)F)cc3)cccn2c1N(C)C(=O)c1ccc(OC)cc1	nt	10µM*	nt	13µM*	nt
CCc1ccc(NC(=O)CSc2nc(C)cc(COC)c2C#N)cc1	nt	nt	5%	nt	nt
CC1CCN(C(=O)C2CCCN(c3ncnc4c3nc3n4CCCCC3)C2)CC1 (centres undefined)	4%	?	3%	?	-1%
CC(C)C[C@H]1CNC(=O)C(=O)N1C[C@@H]1CCCN1C[C@H](CC(C)C)N1C[C@H](Cc2ccc(O)cc2)N(CCc2ccccc2)C(=O)C1=O	nt	6%	nt	4%	nt
COc1ccc(S(=O)(=O)N2c3ccc(Cl)cc3[C@](O)(c3ccccc3Cl)[C@@H]2C(=O)N2CCC[C@H]2C(N)=O)cc1OC	20%	nt	10%	nt	?
Oc1cccc(Nc2cc(-c3ccccc3)ncn2)c1	nt	?	3%	?	nt
SMILES	RORg inh	DT40 TDP1 CPT	TDP1 inh	DT40 TDP1 no CPT	Gal4-VP16 FLuc
CCOc1ccc(N2C(=O)CC(N3CCN(c4ccc(Cl)cc4)CC3)C2=O)cc1 (centres undefined)	-19%	?	nt	?	-29%
Cc1cccc(-c2nc(CSCC(=O)N3CCN(c4cccc(C)c4C)CC3)c(C)o2)c1	nt	18µM*	6%	?	nt
COc1ccc(S(=O)(=O)NC2CCCCC2)cc1-n1cnnn1	1%	-12%	5%	21µM*	0%
COc1cc(C(=O)N2CCN(S(=O)(=O)c3cccs3)CC2)cc(OC)c1C	-13%	-15%	1%	-26%	4%
CC1CCCCN1C(=O)Cn1ncc2c3ccccc3n(Cc3ccccc3F)c2c1=O (centres undefined)	nt	9.2µM*	0%	9.2µM*	nt
COc1ccc(CNC(=O)c2ccc(CS(=O)(=O)c3ccc(Br)cc3)o2)cc1	29%	23µM*	2%	23µM*!	1%
CCC1CCCCN1Cc1nc(Cc2ccccc2Cl)no1 (centres undefined)	-21%	?	1%	?	0%
CC(C)[C@H]1COCCS(=O)(=O)N1Cc1ccc(Cl)cc1	-25%	?	nt	?	-10%
O=C/C=C/c1coc2ccc3ccccc3c2c1=O	15%	?	nt	?	4%
CCc1ccc(-n2nc(CO)c(C(=O)NCc3cccnc3)n2)cc1	nt	?	7%	?	nt
COc1c2c(cc3oc(=O)ccc13)OC(C)(C)C=C2	4%	?	nt	26µM*	?
Cc1c(O)ccc(/C(Cc2ccc3ccccc3n2)=N\N)c1O	-16%	7.3µM*	10%	10µM*	5%
COc1ccc(C2CC(c3c(O)n(C4CCCCC4)c(=O)[nH]c3=O)=Nc3ccccc3S2)cc1 (centres undefined)	nt	6%	-6%	7%	nt
CCOC(=O)c1c(NC(=O)CN2C(=O)C(=O)N(CC(C)C)C2=O)sc(C)c1CC	nt	-7%	0%	-16%	nt
Cc1ccc(CNC(=O)c2ccc(N3CCCC3)c(NC(=O)Nc3ccc(C)cc3)c2)cc1	nt	15µM*	-1%	23µM*	nt
C(#Cc1ccccc1)C[N+]1(CC#Cc2ccccc2)CCCC1	?	1.8µM*	1%	1µM*	-23%
Cc1cccc(C(=O)N(NC(=O)Oc2ccccc2)C(C)(C)C)c1	-12%	1%	5%	-15%	-4%
CC/C(=N\NC(=O)c1ccc(-c2ccccc2)cc1)C12CC3CC(CC(C3)C1)C2	22µM*	-14%	-1%	13µM*	?
O=C(NCc1cccnc1)C1CCCN1S(=O)(=O)c1ccc(Cl)cc1 (centres undefined)	-30%	-6%	1%	2%	-4%

Compound activity from PubChem BioAssay.
